Records with an inconclusive call do not appear. Activity calls are given as the source filed them. How the source made its calls, unless noted: active means hit-call score of the fitted dose curve at least 0.9, where 1 is the maximum; inconclusive means response in the unintended direction; inactive means score below 0.9.
Molecular target: human Retinoic Acid Receptor beta (RARb), RARB (gene 5915) (UniProt P10826)
Experiment: ATG_RARb_TRANS: Attagene TRANS-FACTORIAL HepG2 Assay for human Retinoic Acid Receptor beta (AID 2283004)
Conditions: not given
Outline: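 Fluorescent capillary-electrophoresis detection of GAL4-UAS reporter mRNA defines the endpoint, with induction over DMSO-treated wells scored as activity. Transiently transfected human hepatoma HepG2 cells expressing exogenous NR–Gal4 proteins are exposed to test chemicals for 24 h.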

Sequence of human Retinoic Acid Receptor beta (RARb), RARB (gene 5915) (P10826 whole entry, looked up): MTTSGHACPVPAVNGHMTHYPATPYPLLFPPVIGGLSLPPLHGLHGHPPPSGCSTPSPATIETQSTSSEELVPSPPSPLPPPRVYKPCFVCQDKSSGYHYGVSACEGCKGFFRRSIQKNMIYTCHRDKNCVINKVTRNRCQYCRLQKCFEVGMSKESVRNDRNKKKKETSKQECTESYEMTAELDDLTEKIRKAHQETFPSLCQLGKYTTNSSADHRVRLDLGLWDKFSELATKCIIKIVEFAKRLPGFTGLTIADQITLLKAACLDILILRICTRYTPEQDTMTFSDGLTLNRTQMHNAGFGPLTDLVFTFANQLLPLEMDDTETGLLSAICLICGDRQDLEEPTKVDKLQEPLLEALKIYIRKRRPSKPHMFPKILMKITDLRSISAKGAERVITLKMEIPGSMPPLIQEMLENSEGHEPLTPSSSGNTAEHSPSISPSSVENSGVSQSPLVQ

outcome, inactive:
CCC(C)(C)C1CCCCC1OC(C)=O (stereo not drawn)
CN(C)CCCN(C)C
O=C(O)Cc1c(Cl)ccc(Cl)c1Cl
Cc1cccc(N)n1
CCCCCC(C)O (stereo not drawn)
CC(C)(c1cc(Br)c(OCCO)c(Br)c1)c1cc(Br)c(OCCO)c(Br)c1
CCCCCCOc1cc(C)c(O)c(C)c1C
CCCCC(CC)COC(=O)c1ccccc1O (stereo not drawn)
CCOC(=O)NNc1nncc2ccccc12
CCCCCCCCCCCCCCCC(=O)OCC
CNC(=S)NN
OC1CCCCCCCCCCC1
CCN(CC#N)c1cccc(C)c1

Molecular target: Retinoic acid receptor alpha (Homo sapiens) (UniProt P10276)
Experiment: ATG_RARa_TRANS: Attagene TRANS-FACTORIAL HepG2 Assay for human Retinoic Acid Receptor alpha (RARa) (AID 2283005)
Conditions: not given
Outline: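 HepG2 cells transiently transfected with multiple reporter units expressing chimeric RARα-GAL4 fusion, with GAL4-UAS-driven reporters. After 24 h compound exposure, reporter mRNA induction quantified by RT-PCR and capillary electrophoresis with fluorescent labeling; gain-of-signal fitted relative to DMSO control.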

Sequence of Retinoic acid receptor alpha (Homo sapiens) (P10276 whole entry, looked up): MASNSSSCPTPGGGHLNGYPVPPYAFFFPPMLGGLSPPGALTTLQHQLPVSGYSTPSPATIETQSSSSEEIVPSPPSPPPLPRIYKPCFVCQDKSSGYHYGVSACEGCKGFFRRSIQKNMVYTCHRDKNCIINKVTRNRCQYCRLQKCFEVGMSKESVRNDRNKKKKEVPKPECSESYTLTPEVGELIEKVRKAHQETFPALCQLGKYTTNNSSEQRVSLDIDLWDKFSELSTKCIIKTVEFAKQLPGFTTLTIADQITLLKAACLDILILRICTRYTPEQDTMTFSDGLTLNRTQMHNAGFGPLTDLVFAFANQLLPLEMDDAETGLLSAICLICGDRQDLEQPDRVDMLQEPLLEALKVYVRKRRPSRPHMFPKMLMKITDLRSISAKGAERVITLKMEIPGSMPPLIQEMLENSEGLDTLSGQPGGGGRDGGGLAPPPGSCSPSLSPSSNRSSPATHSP

outcome, inactive:
CN(C)CCCN(C)C
CC(C)(c1cc(Br)c(OCCO)c(Br)c1)c1cc(Br)c(OCCO)c(Br)c1
CCCCCCOc1cc(C)c(O)c(C)c1C
CCCCC(CC)COC(=O)c1ccccc1O (stereo not drawn)
CCCCCCCCCCCCCCCC(=O)OCC
CNC(=S)NN
C=C[Si](OC(C)=O)(OC(C)=O)OC(C)=O

Read-out: not listed separately
Experiment: BSK_3C_Proliferation: Cell Proliferation Assessment in the BioMAP Diversity Plus: 3C Assay (AID 2283006; active means hit-call score of the fitted dose curve at least 0.9, where 1 is the maximum; inactive means score below 0.9;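 on AC50: potency may reflect either rise or fall in cell number versus DMSO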)
Conditions: primary human endothelial cells (HUVEC)
Outline: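 Human umbilical vein endothelial cells were grown sub-confluent and exposed to chemical for 48 h, then fixed with 10% TCA and stained with 0.1% sulforhodamine B; absorbance at 560 nm gave relative cell number, fitted bidirectionally against DMSO baseline.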

AC50, active:
O=C(Cl)c1cc(C(=O)Cl)cc(C(=O)Cl)c1 6.87 µM
CC(C)(c1cc(Br)c(OCCO)c(Br)c1)c1cc(Br)c(OCCO)c(Br)c1 11.9 µM
CCCCC(CC)COC(=O)c1ccccc1O (stereo not drawn) 17.3 µM

outcome, inactive:
CC(C)C(=O)C(C)C
C=C[Si](OC(C)=O)(OC(C)=O)OC(C)=O

Molecular target: Peroxisome proliferator-activated receptor gamma (Homo sapiens) (UniProt P37231)
Experiment: ATG_PPARg_TRANS: Attagene TRANS-FACTORIAL HepG2 Assay for human Peroxisome Proliferator-activated Receptor-gamma (PPARg) (AID 2283007)
Conditions: not given
Outline: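 Endpoint reflects upward reporter mRNA change versus DMSO controls. Setup: transiently transfected HepG2, GAL4-UAS reporters driven by chimeric NR-Gal4, 24 h incubation, RT-PCR with capillary electrophoresis read-out.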

Sequence of Peroxisome proliferator-activated receptor gamma (Homo sapiens) (P37231 whole entry, looked up): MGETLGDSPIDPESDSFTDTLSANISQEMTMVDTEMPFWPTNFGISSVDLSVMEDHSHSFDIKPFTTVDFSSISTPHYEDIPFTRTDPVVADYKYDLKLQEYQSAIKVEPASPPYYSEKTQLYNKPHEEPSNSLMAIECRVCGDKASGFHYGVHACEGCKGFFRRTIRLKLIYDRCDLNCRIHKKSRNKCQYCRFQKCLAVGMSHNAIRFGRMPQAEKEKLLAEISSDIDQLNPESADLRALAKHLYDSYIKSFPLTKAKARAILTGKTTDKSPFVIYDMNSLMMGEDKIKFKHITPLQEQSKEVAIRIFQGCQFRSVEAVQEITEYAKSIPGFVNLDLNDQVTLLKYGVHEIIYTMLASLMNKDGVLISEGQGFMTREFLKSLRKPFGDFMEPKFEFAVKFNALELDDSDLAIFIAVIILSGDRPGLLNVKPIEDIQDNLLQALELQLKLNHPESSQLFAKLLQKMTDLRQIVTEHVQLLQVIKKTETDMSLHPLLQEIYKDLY

outcome, inactive:
O=C(Cl)c1cc(C(=O)Cl)cc(C(=O)Cl)c1
CCC(C)(C)C1CCCCC1OC(C)=O (stereo not drawn)
CCCCCC(C)O (stereo not drawn)
CC1=NN(c2cc(S(=O)(=O)O)ccc2Cl)C(=O)C1N=Nc1ccccc1 (stereo not drawn)
CCCCC(CC)COC(=O)c1ccccc1O (stereo not drawn)
OC1CCCCCCCCCCC1
C=C(C)C(=O)OCCO
CCN(CC#N)c1cccc(C)c1
O=C(O)CCCCCCCCCC(=O)O

AC50, active:
CCCCCCCCCCC=CC#N 28.2 µM
O=C(O)Cc1c(Cl)ccc(Cl)c1Cl 52.1 µM
CC(C)(c1cc(Br)c(OCCO)c(Br)c1)c1cc(Br)c(OCCO)c(Br)c1 2.78 µM
CCCCCCOc1cc(C)c(O)c(C)c1C 11.1 µM
CC1=Nc2ccc3ccccc3c2C1(C)C 40.5 µM
CC(C)C(=O)C(C)C 6.38 µM
COC(=O)c1ccc2cc(C(=O)OC)ccc2c1 26.3 µM
CCN(CCC#N)c1ccc(N=Nc2c(Cl)cc([N+](=O)[O-])cc2Cl)cc1 16.3 µM
COC(=O)/C=C\C(=O)O 35.2 µM

Molecular target: Nuclear receptor subfamily 1 group I member 2 (Homo sapiens) (UniProt O75469)
Experiment: ATG_PXR_TRANS: Attagene TRANS-FACTORIAL HepG2 Assay for human Pregnane X Receptor (PXR) (AID 2283008)
Conditions: not given
Outline: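 Measures mRNA induction of a GAL4-UAS-driven reporter in human HepG2 cells transiently expressing PXR fused to Gal4, following 24 h treatment. DMSO served as negative control and baseline.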

Sequence of Nuclear receptor subfamily 1 group I member 2 (Homo sapiens) (O75469 whole entry, looked up): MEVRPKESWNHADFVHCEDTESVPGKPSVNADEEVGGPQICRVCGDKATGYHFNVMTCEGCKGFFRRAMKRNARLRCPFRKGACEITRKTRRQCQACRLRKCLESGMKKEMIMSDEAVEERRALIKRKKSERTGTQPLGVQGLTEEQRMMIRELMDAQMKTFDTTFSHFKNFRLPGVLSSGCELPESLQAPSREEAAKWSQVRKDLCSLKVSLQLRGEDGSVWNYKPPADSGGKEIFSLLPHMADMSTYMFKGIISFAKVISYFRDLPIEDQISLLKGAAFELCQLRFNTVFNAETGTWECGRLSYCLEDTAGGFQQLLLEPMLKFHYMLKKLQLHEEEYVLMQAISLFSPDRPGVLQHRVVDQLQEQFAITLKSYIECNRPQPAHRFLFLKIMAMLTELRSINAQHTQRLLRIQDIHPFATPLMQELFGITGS

outcome, inactive:
C1=CCCC1
COc1cc(NC(=O)CC(C)=O)c(OC)cc1Cl
CCOc1ccc(N)c([N+](=O)[O-])c1
CCC(C)(C)C1CCCCC1OC(C)=O (stereo not drawn)
CN(C)CCCN(C)C
COCCCOCCCOC
O=C(O)Cc1c(Cl)ccc(Cl)c1Cl
Cc1cccc(N)n1
CC1=NN(c2cc(S(=O)(=O)O)ccc2Cl)C(=O)C1N=Nc1ccccc1 (stereo not drawn)
CCCCCCCCCCOS(=O)(=O)O
CCCCCCOc1cc(C)c(O)c(C)c1C
Nc1ccc(Cl)cc1Cl
CCCCC(CC)COC(=O)c1ccccc1O (stereo not drawn)
COC(=O)c1ccc2cc(C(=O)OC)ccc2c1
COC(=O)c1ccccc1OC
c1ccc(CNCc2ccccc2)cc1
CCOC(=O)NNc1nncc2ccccc12
CCCCCCCCCCCCCCCC(=O)OCC
O=C(O)c1cc2ccccc2nc1C(=O)O
CCCCCC/C=C/C=O
NC(=O)OCC(COC(N)=O)c1ccccc1
C=C(C)C(=O)OCCO
CCN(CC#N)c1cccc(C)c1
COCCOCCOCCOCCOC
O=C(O)CCCCCCCCCC(=O)O

AC50, active:
COc1c2ccoc2cc2oc(=O)ccc12 36.6 µM
CCCCCCCCCCC=CC#N 29.9 µM
CC(C)(c1cc(Br)c(OCCO)c(Br)c1)c1cc(Br)c(OCCO)c(Br)c1 1.71 µM
CC1=Nc2ccc3ccccc3c2C1(C)C 2.65 µM
CCN(CCC#N)c1ccc(N=Nc2c(Cl)cc([N+](=O)[O-])cc2Cl)cc1 1.05 µM
C=C[Si](OC(C)=O)(OC(C)=O)OC(C)=O 4.82 µM
OC1CCCCCCCCCCC1 8.87 µM

Molecular target: human Retinoic Acid Receptor gamma (RARg), RARG (gene 5916) (UniProt P13631)
Experiment: ATG_RARg_TRANS: Attagene TRANS-FACTORIAL HepG2 Assay for human Retinoic Acid Receptor gamma (RARg) (AID 2283009);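 on AC50: AC50 is for reporter induction above DMSO meaning RARg activation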
Conditions: not given
Outline: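 HepG2 cells transiently transfected with multiplexed reporter units expressing chimeric RARg-GAL4 and GAL4-UAS-driven reporters; 24 h compound exposure. Reporter mRNA quantified by RT-PCR with fluorescent labelling and capillary electrophoresis; gain-of-signal fitted relative to DMSO baseline.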

Sequence of human Retinoic Acid Receptor gamma (RARg), RARG (gene 5916) (P13631 whole entry, looked up): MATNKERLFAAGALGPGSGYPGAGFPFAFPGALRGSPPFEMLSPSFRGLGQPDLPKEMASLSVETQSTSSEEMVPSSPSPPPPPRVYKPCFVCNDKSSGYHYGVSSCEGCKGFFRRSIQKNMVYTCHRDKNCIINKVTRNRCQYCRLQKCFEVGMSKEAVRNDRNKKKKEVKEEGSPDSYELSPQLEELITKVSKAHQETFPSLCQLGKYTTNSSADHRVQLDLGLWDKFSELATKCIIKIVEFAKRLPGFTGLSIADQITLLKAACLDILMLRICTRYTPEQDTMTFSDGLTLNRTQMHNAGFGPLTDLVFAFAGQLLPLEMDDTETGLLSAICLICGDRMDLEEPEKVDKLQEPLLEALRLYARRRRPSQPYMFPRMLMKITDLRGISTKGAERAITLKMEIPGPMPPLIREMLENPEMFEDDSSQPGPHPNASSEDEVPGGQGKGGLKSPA

outcome, inactive:
C1=CCCC1
COc1cc(NC(=O)CC(C)=O)c(OC)cc1Cl
CCC(C)(C)C1CCCCC1OC(C)=O (stereo not drawn)
O=C(O)Cc1c(Cl)ccc(Cl)c1Cl
CC1=NN(c2cc(S(=O)(=O)O)ccc2Cl)C(=O)C1N=Nc1ccccc1 (stereo not drawn)
CCCCCCOc1cc(C)c(O)c(C)c1C
CC1=Nc2ccc3ccccc3c2C1(C)C
COC(=O)c1ccc2cc(C(=O)OC)ccc2c1
CCOC(=O)NNc1nncc2ccccc12
CCCCCCCCCCCCCCCC(=O)OCC
CNC(=S)NN
CCN(CCC#N)c1ccc(N=Nc2c(Cl)cc([N+](=O)[O-])cc2Cl)cc1
C=C[Si](OC(C)=O)(OC(C)=O)OC(C)=O
OC1CCCCCCCCCCC1
C=C(C)C(=O)OCCO
COC(=O)/C=C\C(=O)O
CC(=O)Oc1ccc(C(C)=O)cc1

AC50, active:
CC(C)(c1cc(Br)c(OCCO)c(Br)c1)c1cc(Br)c(OCCO)c(Br)c1 0.454 µM

Source: PubChem BioAssay (EPA / NIEHS)
